Reference: the supplement of paper PMC10849652
About 7,900 targets were measured; listed, in parts, are those with a hit and a random draw of the rest. About 0.6% of all pairs of compound and target were hits.

Legend:
Assay in all cases: log2 fold change, soluble protein after heating vs DMSO (PISA); higher = thermal stabilisation; K562 cells, 10 uM, 30 min; active = over 0.2 and 3.5 SD of the protein, either way, in both replicates (recomputed)
[1] = compound: COC1=CC=C(C=C1)CN2C=CC3=C2C=C(C=C3)C(=O)NO
How it was run: (§1)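 K562 cells (2×10^6 cells/mL) were treated with 10 μM compound for 30 min, and aliquots were heated for 3 min over 48°C-58°C. Pooled aliquots were extracted in PBS with 0.5% NP-40 at 4°C, and the supernatant after 21,000xg for 90 min was measured by TMTpro 16plex LC-MS/MS with channel sums equalised. Reported thermal stability, relative to control samples and from duplicates, is a log2 fold change.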

filanesib = compound: CON(C)C(=O)N1N=C(c2cc(F)ccc2F)S[C@@]1(CCCN)c1ccccc1 [filanesib]
How it was run: as §1

zotarolimus = compound: CO[C@H]1C[C@@H]2CC[C@@H](C)[C@@](O)(O2)C(=O)C(=O)N2CCCC[C@H]2C(=O)O[C@H]([C@H](C)C[C@@H]2CC[C@H](n3cnnn3)[C@H](OC)C2)CC(=O)[C@H](C)/C=C(\C)[C@@H](O)[C@@H](OC)C(=O)[C@H](C)C[C@H](C)/C=C/C=C/C=C/1C [zotarolimus]
How it was run: as §1

idasanutlin = compound: COc1cc(C(=O)O)ccc1NC(=O)[C@@H]1N[C@@H](CC(C)(C)C)[C@](C#N)(c2ccc(Cl)cc2F)[C@H]1c1cccc(Cl)c1F [idasanutlin]
How it was run: as §1

alisertib = compound: COc1cc(Nc2ncc3c(n2)-c2ccc(Cl)cc2C(c2c(F)cccc2OC)=NC3)ccc1C(=O)O [alisertib]
How it was run: as §1

[2] = compound: COc1cc2nc(-c3cc(F)ccc3O)nc(N[C@@H]3CNC[C@H]3C(C)(C)O)c2cc1OC
How it was run: as §1

gefitinib = compound: COc1cc2ncnc(Nc3ccc(F)c(Cl)c3)c2cc1OCCCN1CCOCC1 [gefitinib]
How it was run: as §1

[3] = compound: COc1cccc2cc(-c3nc([C@H]4CC[C@H](C(=O)O)CC4)n4ncnc(N)c34)[nH]c12
How it was run: as §1

lapatinib = compound: CS(=O)(=O)CCNCc1ccc(-c2ccc3ncnc(Nc4ccc(OCc5cccc(F)c5)c(Cl)c4)c3c2)o1 [lapatinib]
How it was run: as §1

pictilisib = compound: CS(=O)(=O)N1CCN(Cc2cc3nc(-c4cccc5[nH]ncc45)nc(N4CCOCC4)c3s2)CC1 [pictilisib]
How it was run: as §1

[4] = compound: CS(=O)(=O)c1ccc(-c2cnc(N)c(C(=O)Nc3ccccc3)n2)cc1
How it was run: as §1

crizotinib = compound: C[C@@H](Oc1cc(-c2cnn(C3CCNCC3)c2)cnc1N)c1c(Cl)ccc(F)c1Cl [crizotinib]
How it was run: as §1

[5] = compound: C[C@H](C1=CC=C(C=C1)C(=O)NC2=C3C=CNC3=NC=C2)N
How it was run: as §1

duvelisib = compound: C[C@H](Nc1ncnc2nc[nH]c12)c1cc2cccc(Cl)c2c(=O)n1-c1ccccc1 [duvelisib]
How it was run: as §1

gandotinib = compound: Cc1cc(Nc2cc(CN3CCOCC3)c3nc(C)c(Cc4ccc(Cl)cc4F)n3n2)n[nH]1 [gandotinib]
How it was run: as §1

tozasertib = compound: Cc1cc(Nc2cc(N3CCN(C)CC3)nc(Sc3ccc(NC(=O)C4CC4)cc3)n2)n[nH]1 [tozasertib]
How it was run: as §1

[6] = compound: Cc1cc(SCc2sc(-c3ccc(C(F)(F)F)cc3)nc2C)ccc1OCC(=O)O
How it was run: as §1

doramapimod = compound: Cc1ccc(-n2nc(C(C)(C)C)cc2NC(=O)Nc2ccc(OCCN3CCOCC3)c3ccccc23)cc1 [doramapimod]
How it was run: as §1

ispinesib = compound: Cc1ccc(C(=O)N(CCCN)[C@@H](c2nc3cc(Cl)ccc3c(=O)n2Cc2ccccc2)C(C)C)cc1 [ispinesib]
How it was run: as §1

[7] = compound: C[C@@H]1COCCN1C2=NC(=NC(=C2)C3(CC3)S(=O)(=O)C)C4=C5C=CNC5=CC=C4
How it was run: as §1

Measured: log2 fold change

NPM3 (UniProt O75607)
Sequence of UniProt O75607 (O75607 whole entry, looked up): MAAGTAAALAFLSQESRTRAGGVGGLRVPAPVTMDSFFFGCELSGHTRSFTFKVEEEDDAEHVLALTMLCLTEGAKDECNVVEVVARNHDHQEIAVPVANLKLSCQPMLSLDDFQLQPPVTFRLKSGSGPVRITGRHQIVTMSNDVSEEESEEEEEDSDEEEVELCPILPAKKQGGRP
inactive: [1] 0.123 | filanesib 0.116 | zotarolimus 0.104 | idasanutlin 0.258 | alisertib -0.205 | [2] 0.006 | gefitinib -0.011 | [3] -0.069 | lapatinib -0.003 | pictilisib -0.025 | [4] -0.125 | crizotinib 0.001 | [5] -0.043 | duvelisib 0.022 | gandotinib 0.109 | tozasertib -0.034 | [6] -0.011 | doramapimod 0.024 | ispinesib 0.022

NAA11 (UniProt Q9BSU3)
Sequence of UniProt Q9BSU3 (Q9BSU3 whole entry, looked up): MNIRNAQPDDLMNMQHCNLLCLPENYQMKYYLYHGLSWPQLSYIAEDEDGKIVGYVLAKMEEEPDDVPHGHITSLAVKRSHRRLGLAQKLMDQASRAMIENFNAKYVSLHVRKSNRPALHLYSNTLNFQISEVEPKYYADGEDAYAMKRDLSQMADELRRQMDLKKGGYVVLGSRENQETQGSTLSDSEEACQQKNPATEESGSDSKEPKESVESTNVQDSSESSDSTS
inactive: [1] 0.077 | filanesib -0.026 | zotarolimus -0.022 | idasanutlin 0.037 | alisertib -0.066 | [2] 0.13 | gefitinib 0.037 | [3] 0.116 | lapatinib -0.085 | [4] 0.027 | crizotinib -0.065 | [7] 0.006 | [5] 0.086 | duvelisib -0.015 | tozasertib 0.007 | [6] 0.114 | doramapimod -0.037 | ispinesib -0.009

NUDT1 (UniProt P36639)
inactive: [1] 0.043 | filanesib -0.06 | zotarolimus -0.068 | idasanutlin -0.169 | alisertib -0.017 | [2] 0.11 | gefitinib 0.354 | [3] -0.046 | lapatinib -0.016 | pictilisib -0.01 | [4] 0.185 | [7] 0.08 | [5] 0.107 | duvelisib 0.61 | gandotinib -0.167 | tozasertib -0.057 | [6] 0.017 | doramapimod -0.113 | ispinesib 0.012

NECTIN2 isoform 2 (UniProt Q92692)
inactive: [1] 0.106 | filanesib 0.094 | idasanutlin 0.061 | alisertib -0.016 | gefitinib -0.048 | [3] 0.093 | pictilisib -0.368 | [4] -0.059 | crizotinib 0.062 | [7] -0.2 | duvelisib -0.248 | gandotinib -0.206 | [6] -0.149 | doramapimod -0.086 | ispinesib 0.198

MRFAP1 (UniProt Q9Y605)
Sequence of UniProt Q9Y605 (Q9Y605 whole entry, looked up): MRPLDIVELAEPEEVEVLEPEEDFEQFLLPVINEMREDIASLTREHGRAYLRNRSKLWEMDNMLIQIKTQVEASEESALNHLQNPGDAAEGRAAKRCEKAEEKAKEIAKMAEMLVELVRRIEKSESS
inactive: [1] 0.015 | filanesib -0.012 | zotarolimus -0.018 | idasanutlin 0.173 | alisertib -0.435 | [2] -0.154 | gefitinib -0.036 | [3] 0.157 | lapatinib -0.093 | pictilisib -0.01 | [4] -0.066 | crizotinib -0.142 | [5] -0.048 | duvelisib 0.072 | gandotinib -0.014 | tozasertib 0.027 | [6] -0.023 | doramapimod 0.045 | ispinesib 0.016

MRPS22 (UniProt P82650)
inactive: [1] 0.041 | filanesib 0.05 | zotarolimus 0.071 | alisertib 0.015 | [2] 0.019 | gefitinib -0.017 | [3] -0.019 | lapatinib 0.038 | pictilisib -0.03 | [4] -0.014 | crizotinib 0.037 | [7] 0.086 | [5] 0.055 | duvelisib 0.043 | gandotinib 0.008 | tozasertib 0.004 | [6] 0.081 | doramapimod 0.002
active: idasanutlin -0.301 | ispinesib -0.258

NME2P1 (UniProt O60361)
Sequence of UniProt O60361 (O60361 whole entry, looked up): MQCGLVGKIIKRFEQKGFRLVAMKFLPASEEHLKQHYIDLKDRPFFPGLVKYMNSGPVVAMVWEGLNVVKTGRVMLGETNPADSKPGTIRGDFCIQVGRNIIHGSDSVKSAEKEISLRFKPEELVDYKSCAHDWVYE
inactive: [1] -0.256 | filanesib 0.058 | zotarolimus -0.111 | idasanutlin -0.367 | alisertib -0.089 | [2] 0.122 | gefitinib -0.01 | [3] 0.084 | lapatinib -0.075 | pictilisib -0.041 | [4] -0.093 | crizotinib -0.066 | [7] -0.114 | [5] 0.079 | gandotinib -0.346 | tozasertib -0.012 | doramapimod 0.27 | ispinesib -0.119

MT-ND1 (UniProt P03886)
inactive: [1] -0.051 | filanesib 0.053 | zotarolimus 0.131 | idasanutlin -0.141 | alisertib -0.015 | [2] -0.152 | gefitinib 0.1 | [3] 0.051 | lapatinib -0.113 | [4] -0.011 | crizotinib -0.179 | [7] 0.287 | [5] -0.039 | duvelisib 0.241 | tozasertib 0.105 | [6] -0.081 | doramapimod 0.056 | ispinesib 0.178

P4HA2 (UniProt O15460)
Sequence of UniProt O15460 (O15460 whole entry, looked up): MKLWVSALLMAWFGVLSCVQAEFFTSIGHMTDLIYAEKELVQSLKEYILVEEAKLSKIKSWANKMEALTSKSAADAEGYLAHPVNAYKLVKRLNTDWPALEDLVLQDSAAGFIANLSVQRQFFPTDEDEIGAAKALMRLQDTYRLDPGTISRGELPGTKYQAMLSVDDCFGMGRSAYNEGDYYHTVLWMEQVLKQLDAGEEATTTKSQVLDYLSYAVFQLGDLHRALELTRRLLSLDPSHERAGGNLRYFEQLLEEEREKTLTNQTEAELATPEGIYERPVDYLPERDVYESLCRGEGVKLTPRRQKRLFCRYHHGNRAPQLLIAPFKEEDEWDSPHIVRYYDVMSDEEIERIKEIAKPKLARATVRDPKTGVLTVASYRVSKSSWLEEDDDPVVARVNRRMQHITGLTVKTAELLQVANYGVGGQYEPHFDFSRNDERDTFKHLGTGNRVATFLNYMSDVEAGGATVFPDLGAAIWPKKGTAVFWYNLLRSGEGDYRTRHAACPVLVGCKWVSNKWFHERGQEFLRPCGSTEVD
inactive: [1] -0.109 | filanesib 0.078 | zotarolimus 0.026 | alisertib 0.011 | [2] -0.139 | gefitinib 0.006 | [3] -0.11 | lapatinib 0.075 | pictilisib -0.003 | [4] 0.079 | crizotinib 0.023 | [5] 0.178 | duvelisib 0.037 | gandotinib 0.021 | tozasertib -0.005 | [6] 0.053 | doramapimod 0.069 | ispinesib -0.088
active: [7] -0.627

MTFR1L (UniProt Q9H019)
inactive: [1] 0.036 | filanesib -0.09 | zotarolimus 0.037 | idasanutlin -0.04 | [2] -0.111 | gefitinib 0.083 | lapatinib 0.044 | pictilisib 0.011 | [4] 0.059 | crizotinib -0.162 | [7] -0.088 | [5] 0.153 | duvelisib -0.146 | gandotinib -0.123 | tozasertib -0.084 | [6] 0.039 | doramapimod 0.042 | ispinesib -0.329

MLH1 (UniProt P40692)
Sequence of UniProt P40692 (P40692 whole entry, looked up): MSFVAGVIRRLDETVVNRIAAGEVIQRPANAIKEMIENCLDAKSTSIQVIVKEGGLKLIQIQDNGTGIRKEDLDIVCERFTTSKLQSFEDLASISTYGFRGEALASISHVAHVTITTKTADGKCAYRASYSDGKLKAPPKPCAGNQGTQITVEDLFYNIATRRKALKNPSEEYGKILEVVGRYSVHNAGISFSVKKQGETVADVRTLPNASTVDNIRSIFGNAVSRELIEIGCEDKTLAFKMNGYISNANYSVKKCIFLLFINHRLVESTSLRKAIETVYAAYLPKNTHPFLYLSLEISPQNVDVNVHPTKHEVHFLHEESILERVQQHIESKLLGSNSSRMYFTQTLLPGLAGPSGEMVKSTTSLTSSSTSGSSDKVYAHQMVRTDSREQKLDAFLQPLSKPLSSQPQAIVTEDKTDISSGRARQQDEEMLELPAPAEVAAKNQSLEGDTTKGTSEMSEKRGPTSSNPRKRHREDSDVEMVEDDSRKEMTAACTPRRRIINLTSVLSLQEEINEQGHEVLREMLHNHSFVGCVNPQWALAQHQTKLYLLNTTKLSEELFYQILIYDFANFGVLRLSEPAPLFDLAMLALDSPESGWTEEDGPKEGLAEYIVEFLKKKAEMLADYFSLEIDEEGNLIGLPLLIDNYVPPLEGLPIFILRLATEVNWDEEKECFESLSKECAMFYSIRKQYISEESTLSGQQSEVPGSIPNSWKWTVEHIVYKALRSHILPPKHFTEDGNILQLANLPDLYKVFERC
inactive: zotarolimus 0.024 | idasanutlin 0.03 | alisertib -0.171 | [2] -0.135 | [3] -0.1 | lapatinib 0.091 | pictilisib 0.083 | [7] 0.042 | [5] -0.127 | duvelisib 0 | gandotinib -0.068 | tozasertib -0.124 | [6] 0.094

MTHFD1, A0A384N5Y3
inactive: filanesib -0.025 | zotarolimus -0.032 | idasanutlin 0.024 | alisertib -0.011 | [2] 0.055 | gefitinib 0.075 | [3] 0.001 | lapatinib -0.016 | pictilisib 0.107 | [4] 0.109 | [7] 0.117 | [5] -0.008 | duvelisib 0.108 | gandotinib -0.036 | tozasertib -0.11 | [6] 0.081 | ispinesib -0.082

NELFCD (UniProt Q8IXH7)
Sequence of UniProt Q8IXH7 (Q8IXH7 whole entry, looked up): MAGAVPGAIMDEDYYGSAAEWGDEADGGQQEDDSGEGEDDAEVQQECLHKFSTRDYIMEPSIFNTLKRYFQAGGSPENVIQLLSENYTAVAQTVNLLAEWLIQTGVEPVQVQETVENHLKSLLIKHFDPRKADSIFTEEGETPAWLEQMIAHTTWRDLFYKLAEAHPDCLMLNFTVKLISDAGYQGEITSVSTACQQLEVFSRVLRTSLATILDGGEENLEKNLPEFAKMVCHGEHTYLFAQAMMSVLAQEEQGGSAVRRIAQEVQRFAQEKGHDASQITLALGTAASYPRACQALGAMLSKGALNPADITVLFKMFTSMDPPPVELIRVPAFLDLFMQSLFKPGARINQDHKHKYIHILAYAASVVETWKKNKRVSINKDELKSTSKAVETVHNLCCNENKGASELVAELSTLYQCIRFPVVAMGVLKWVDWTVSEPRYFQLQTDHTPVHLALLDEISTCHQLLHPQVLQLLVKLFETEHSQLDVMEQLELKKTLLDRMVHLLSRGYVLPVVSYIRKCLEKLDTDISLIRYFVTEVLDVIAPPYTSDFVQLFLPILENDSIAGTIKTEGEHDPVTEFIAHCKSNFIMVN
inactive: [1] 0.006 | zotarolimus -0.071 | idasanutlin 0 | [2] 0.179 | gefitinib -0.052 | lapatinib -0.006 | pictilisib -0.061 | crizotinib 0.349 | [7] 0.145 | [5] 0.006 | duvelisib 0.13 | gandotinib -0.327 | [6] 0.249 | doramapimod 0.025

MON1A (UniProt Q86VX9)
Sequence of UniProt Q86VX9 (Q86VX9 whole entry, looked up): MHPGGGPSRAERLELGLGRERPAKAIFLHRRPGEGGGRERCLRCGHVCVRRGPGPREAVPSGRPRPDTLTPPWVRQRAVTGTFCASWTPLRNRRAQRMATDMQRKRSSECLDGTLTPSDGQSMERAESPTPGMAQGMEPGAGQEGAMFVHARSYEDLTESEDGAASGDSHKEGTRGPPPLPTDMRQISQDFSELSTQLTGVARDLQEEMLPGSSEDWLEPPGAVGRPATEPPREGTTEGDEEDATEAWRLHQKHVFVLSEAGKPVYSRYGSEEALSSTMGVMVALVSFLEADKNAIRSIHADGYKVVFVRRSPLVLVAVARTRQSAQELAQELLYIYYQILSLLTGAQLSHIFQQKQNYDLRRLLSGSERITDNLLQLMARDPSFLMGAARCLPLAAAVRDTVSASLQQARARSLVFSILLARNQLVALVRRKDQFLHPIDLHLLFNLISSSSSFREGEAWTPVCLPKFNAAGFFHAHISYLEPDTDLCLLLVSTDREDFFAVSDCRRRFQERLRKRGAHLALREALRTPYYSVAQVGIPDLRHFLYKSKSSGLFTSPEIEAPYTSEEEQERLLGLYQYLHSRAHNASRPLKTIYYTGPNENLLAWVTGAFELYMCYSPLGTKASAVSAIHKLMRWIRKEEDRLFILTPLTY
active: crizotinib -0.559
inactive: [1] -0.118 | filanesib -0.023 | alisertib 0.291 | [2] -0.042 | gefitinib 0.427 | [3] 0.049 | lapatinib -0.003 | pictilisib -0.011 | [4] 0.049 | [7] 0.057 | duvelisib -0.012 | gandotinib 0.116 | tozasertib -0.111 | [6] 0.011 | doramapimod 0.045 | ispinesib -0.153

NOS1AP (UniProt O75052)
Sequence of UniProt O75052 (O75052 whole entry, looked up): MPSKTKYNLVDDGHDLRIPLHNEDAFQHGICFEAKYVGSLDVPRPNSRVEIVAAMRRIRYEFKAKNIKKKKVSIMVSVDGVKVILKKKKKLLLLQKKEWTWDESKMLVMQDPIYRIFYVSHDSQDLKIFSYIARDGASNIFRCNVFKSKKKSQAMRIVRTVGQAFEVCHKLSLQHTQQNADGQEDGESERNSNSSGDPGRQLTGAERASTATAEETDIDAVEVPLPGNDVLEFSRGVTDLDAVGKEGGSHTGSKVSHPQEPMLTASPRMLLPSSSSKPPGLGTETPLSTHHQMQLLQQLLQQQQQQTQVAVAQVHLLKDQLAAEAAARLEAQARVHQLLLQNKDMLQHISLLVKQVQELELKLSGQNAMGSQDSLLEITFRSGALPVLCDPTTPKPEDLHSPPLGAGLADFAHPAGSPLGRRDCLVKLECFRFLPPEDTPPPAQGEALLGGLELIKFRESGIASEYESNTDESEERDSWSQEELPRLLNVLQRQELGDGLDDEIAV
inactive: zotarolimus -0.098 | alisertib 0.353 | [2] -0.09 | [3] -0.118 | lapatinib -0.1 | [7] 0.101 | [5] 0.237 | tozasertib -0.164 | ispinesib -0.279

MYO19 (UniProt Q96H55)
Sequence of UniProt Q96H55 (Q96H55 whole entry, looked up): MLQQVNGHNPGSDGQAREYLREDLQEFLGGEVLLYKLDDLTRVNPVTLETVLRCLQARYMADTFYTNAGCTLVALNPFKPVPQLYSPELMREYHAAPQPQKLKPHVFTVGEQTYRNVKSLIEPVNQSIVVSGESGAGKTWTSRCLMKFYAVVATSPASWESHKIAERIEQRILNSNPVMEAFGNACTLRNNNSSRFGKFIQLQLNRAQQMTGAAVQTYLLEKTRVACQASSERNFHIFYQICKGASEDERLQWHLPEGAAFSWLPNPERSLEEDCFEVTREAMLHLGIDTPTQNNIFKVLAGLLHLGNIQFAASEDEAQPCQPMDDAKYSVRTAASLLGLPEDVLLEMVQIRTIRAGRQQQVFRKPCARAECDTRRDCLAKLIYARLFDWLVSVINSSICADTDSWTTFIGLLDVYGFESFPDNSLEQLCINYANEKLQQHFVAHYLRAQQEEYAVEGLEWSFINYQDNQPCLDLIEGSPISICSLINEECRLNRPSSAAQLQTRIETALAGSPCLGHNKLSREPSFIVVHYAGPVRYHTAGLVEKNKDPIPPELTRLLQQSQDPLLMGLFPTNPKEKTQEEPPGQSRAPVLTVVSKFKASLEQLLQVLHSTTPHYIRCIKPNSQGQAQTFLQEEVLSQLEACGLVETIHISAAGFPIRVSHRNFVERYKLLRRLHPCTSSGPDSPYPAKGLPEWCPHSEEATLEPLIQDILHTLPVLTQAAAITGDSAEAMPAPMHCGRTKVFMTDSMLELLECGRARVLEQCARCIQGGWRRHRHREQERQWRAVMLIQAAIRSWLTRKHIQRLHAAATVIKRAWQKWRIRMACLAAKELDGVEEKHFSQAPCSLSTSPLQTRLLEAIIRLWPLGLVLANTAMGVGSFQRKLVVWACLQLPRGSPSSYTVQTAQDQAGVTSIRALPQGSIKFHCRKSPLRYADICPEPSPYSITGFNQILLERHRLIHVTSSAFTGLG
inactive: [1] -0.083 | zotarolimus 0.071 | idasanutlin -0.116 | [2] 0.081 | gefitinib 0.024 | lapatinib 0.276 | crizotinib 0.047 | [7] -0.215 | [5] 0.491 | duvelisib -0.07 | gandotinib -0.081 | [6] 0.158 | doramapimod 0.066 | ispinesib -0.065
active: pictilisib 0.567

NA, A0A1W2PSA9
inactive: zotarolimus -0.275 | idasanutlin 0.049 | pictilisib -0.179 | [5] 0.041 | duvelisib 0.311 | gandotinib 0.403 | tozasertib -0.062 | [6] -0.371 | ispinesib -0.059

NMU (UniProt P48645)
Sequence of UniProt P48645 (P48645 whole entry, looked up): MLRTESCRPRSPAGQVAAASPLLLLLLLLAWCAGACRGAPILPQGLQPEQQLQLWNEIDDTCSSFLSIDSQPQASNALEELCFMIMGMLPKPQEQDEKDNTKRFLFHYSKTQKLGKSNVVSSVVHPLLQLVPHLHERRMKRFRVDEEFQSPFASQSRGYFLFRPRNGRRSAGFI
inactive: [1] 0.259 | zotarolimus -0.018 | idasanutlin 0.057 | [2] -0.156 | gefitinib 0.162 | lapatinib -0.047 | pictilisib -0.3 | crizotinib 0.025 | [7] -0.445 | [5] -0.026 | duvelisib -0.001 | gandotinib -0.159 | tozasertib -0.092 | [6] 0.127 | doramapimod -0.04 | ispinesib -0.186

NASP isoform 2 (UniProt P49321)
inactive: alisertib -0.129 | [3] -0.58

NOLC1 isoform 3 (UniProt Q14978)
inactive: zotarolimus -0.013 | [5] -0.305

NAP1L1 (UniProt B7Z9C2)
inactive: [1] -0.116 | idasanutlin -0.004 | alisertib 0.258 | gefitinib 0.03 | [3] 0.066 | pictilisib 0.111 | crizotinib -0.015 | duvelisib 0.327 | gandotinib 0.041 | [6] 0.433 | doramapimod 0.155
